# Inconclusive results are not listed. A call without a number means that no potency is given here. Calls of active or inactive are those of the source. Unless noted, calls follow the shape of the full dose curve.
# Key:
# [1] = qHTS profiling of the MIPE4 collection as inhibitors of Plasmodium falciparum (3D7) proliferation (AID 743344; call rule not given here); settings: P. falciparum 3D7 in erythrocytes, SYBR Green DNA fluorescence, 72 h; at 28.5 µM unless noted
# Outline: (§1)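 Parasite DNA was quantified by SYBR Green I fluorescence (ex 485, em 535 nm) after overnight lysis in saponin/Triton buffer at room temperature. Cultures at 0.3% parasitemia and 2.5% hematocrit were first exposed to compound for 72 h at 37 C; signals were normalised to artemisinin (0.29 uM) and vehicle wells.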
# [2] = qHTS profiling of the MIPE4 collection as inhibitors of Plasmodium falciparum (DD2) proliferation (AID 743345; call rule not given here); settings: P. falciparum Dd2 in erythrocytes, SYBR Green DNA, 72 h; at 28.5 µM unless noted
# Outline: as §1
# [3] = qHTS profiling of the MIPE4 collection as inhibitors of Plasmodium falciparum (DD2) proliferation (Rep 2) (AID 743346; call rule not given here); settings: P. falciparum Dd2 in erythrocytes, SYBR Green DNA, 72 h; at 28.5 µM unless noted
# Outline: as §1
# [4] = qHTS profiling of the MIPE4 collection as inhibitors of Plasmodium falciparum (HB3) proliferation (AID 743347; call rule not given here); settings: P. falciparum HB3 in erythrocytes, SYBR Green DNA, 72 h; at 28.5 µM unless noted
# Outline: as §1
# [5] = qHTS for Inhibitors of the Functional Ribonucleoprotein Complex (vRNP) of Lassa (LASV) Arenavirus: LASV Primary Screen - GLuc reporter signal (AID 1347082; calls by dose curve; tested in HEK293 reporter line; also: nearly all actives have a fitted effect of over 60% in size; also: potency is read from the fitted curve at half-maximal effect)
# [6] = qHTS for Inhibitors of the Functional Ribonucleoprotein Complex (vRNP) of Lassa (LASV) Arenavirus: Viability assay - alamar blue signal for LASV Primary Screen (AID 1347083; calls by dose curve; tested in HEK293 reporter line; also: nearly all actives have a fitted effect of over 80% in size; also: potency is read from the fitted curve at half-maximal effect)
# [7] = qHTS for Inhibitors of the Functional Ribonucleoprotein Complex (vRNP) of Lymphocytic Choriomeningitis Arenaviruses (LCMV): Viability assay - alamar blue signal for LCMV Primary Screen (AID 1347085; calls by dose curve; tested in HEK293 reporter line; also: nearly all actives have a fitted effect of over 80% in size; also: potency is read from the fitted curve at half-maximal effect)
# [8] = target: Nucleoprotein (Lymphocytic choriomeningitis virus (strain Armstrong)) (UniProt P09992); assay: qHTS for Inhibitors of the Functional Ribonucleoprotein Complex (vRNP) of Lymphocytic Choriomeningitis Arenaviruses (LCMV): LCMV Primary Screen - GLuc reporter signal (AID 1347086); also: nearly all actives have a fitted effect of over 70% in size; also: potency is read from the fitted curve at half-maximal effect
# Chain of Nucleoprotein (Lymphocytic choriomeningitis virus (strain Armstrong)) (P09992 whole entry, looked up): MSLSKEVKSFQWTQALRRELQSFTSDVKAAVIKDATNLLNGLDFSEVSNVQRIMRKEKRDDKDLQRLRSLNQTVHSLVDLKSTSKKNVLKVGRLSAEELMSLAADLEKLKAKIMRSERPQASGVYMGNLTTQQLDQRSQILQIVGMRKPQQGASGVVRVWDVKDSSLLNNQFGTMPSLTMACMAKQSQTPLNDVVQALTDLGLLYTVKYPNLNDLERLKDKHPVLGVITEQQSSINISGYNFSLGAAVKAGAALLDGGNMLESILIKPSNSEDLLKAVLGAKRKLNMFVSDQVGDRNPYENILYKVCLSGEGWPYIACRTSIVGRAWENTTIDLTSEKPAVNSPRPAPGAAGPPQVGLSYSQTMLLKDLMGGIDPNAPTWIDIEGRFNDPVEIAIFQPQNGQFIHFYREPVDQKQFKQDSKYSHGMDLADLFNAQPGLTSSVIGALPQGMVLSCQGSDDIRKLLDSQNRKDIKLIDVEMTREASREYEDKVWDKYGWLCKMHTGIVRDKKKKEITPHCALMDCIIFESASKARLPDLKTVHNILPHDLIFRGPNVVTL
# [9] = target: Alpha-galactosidase (Coffea arabica) (UniProt Q42656); assay: Counterscreen for Glucocerebrosidase Inhibitors: qHTS Assay for Coffee Bean alpha-Galactosidase at pH 4.5 (AID 957; active = well fitted curve in the direction sought with a large enough effect; an effect the other way counts as inactive or inconclusive)
# Chain of Alpha-galactosidase (Coffea arabica) (Q42656 whole entry, looked up): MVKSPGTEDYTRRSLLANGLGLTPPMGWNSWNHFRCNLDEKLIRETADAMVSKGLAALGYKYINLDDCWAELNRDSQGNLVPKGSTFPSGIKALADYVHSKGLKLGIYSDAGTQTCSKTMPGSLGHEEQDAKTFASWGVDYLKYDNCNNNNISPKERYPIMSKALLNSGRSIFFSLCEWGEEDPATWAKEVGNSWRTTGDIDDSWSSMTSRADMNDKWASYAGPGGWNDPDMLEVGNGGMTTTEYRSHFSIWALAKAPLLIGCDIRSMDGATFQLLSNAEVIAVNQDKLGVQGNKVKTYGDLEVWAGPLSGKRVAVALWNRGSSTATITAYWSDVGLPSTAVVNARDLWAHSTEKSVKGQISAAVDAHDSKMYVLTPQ
# Outline: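 Quantitative HTS of compounds (0.7 nM to 77 uM) against coffee bean alpha-galactosidase at pH 4.5, measuring 4-methylumbelliferone fluorescence released from 80 uM substrate.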
# [10] = target: Alpha-galactosidase (Coffea arabica) (UniProt Q42656); assay: Counterscreen for Glucocerebrosidase Inhibitors: qHTS Assay for Coffee Bean alpha-Galactosidase at pH 5.9 (AID 998; active = well fitted curve in the direction sought with a large enough effect; an effect the other way counts as inactive or inconclusive)
# Outline: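 Enzyme 2 nM + cpd (0.7 nM–77 uM titration) + 4-MU-alpha-Gal 80 uM, pH 5.9 citrate/Tween-20, RT 20 min, NaOH/glycine stop pH 10, fluor 365/440. Normalized to no-enzyme and full-activity controls; Hill-fit AC50.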
# [11] = target: Cytochrome P450 2C9 (Homo sapiens) (UniProt P11712); assay: qHTS Assay for Inhibitors and Substrates of Cytochrome P450 2C9 (AID 883; active = well fitted curve in the direction sought with a large enough effect; an effect the other way counts as inactive or inconclusive; also: potency is read from the fitted curve at half-maximal effect; nearly all actives have a fitted effect of over 60% in size)
# Chain of Cytochrome P450 2C9 (Homo sapiens) (P11712 whole entry, looked up): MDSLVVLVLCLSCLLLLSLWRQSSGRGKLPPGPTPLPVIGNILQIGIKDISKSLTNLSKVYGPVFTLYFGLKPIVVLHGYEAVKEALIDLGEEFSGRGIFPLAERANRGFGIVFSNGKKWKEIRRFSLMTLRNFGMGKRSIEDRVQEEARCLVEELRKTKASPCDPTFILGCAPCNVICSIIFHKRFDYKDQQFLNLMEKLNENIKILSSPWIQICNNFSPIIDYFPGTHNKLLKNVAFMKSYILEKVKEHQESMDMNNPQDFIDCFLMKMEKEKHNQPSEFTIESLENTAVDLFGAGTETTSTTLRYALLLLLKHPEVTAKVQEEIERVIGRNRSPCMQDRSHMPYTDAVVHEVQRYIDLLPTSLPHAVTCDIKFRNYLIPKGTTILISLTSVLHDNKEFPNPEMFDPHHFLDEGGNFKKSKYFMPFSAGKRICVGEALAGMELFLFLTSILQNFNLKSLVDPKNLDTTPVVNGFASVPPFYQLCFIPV
# Outline: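 Human CYP2C9 (10nM) with Luciferin-H at 100uM (its KM) in 25mM KPO4; compound preincubated 10 min at 37C, then NADPH regeneration for 60 min at 37C. Luciferin read by luminescence after detection reagent; normalized to 57uM sulphaphenazole as full inhibition.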
# [12] = target: Cytochrome P450 2D6 (Homo sapiens) (UniProt P10635); assay: qHTS Assay for Inhibitors and Substrates of Cytochrome P450 2D6 (AID 891; active = well fitted curve in the direction sought with a large enough effect; an effect the other way counts as inactive or inconclusive; also: potency is read from the fitted curve at half-maximal effect; nearly all actives have a fitted effect of over 60% in size)
# Chain of Cytochrome P450 2D6 (Homo sapiens) (P10635 whole entry, looked up): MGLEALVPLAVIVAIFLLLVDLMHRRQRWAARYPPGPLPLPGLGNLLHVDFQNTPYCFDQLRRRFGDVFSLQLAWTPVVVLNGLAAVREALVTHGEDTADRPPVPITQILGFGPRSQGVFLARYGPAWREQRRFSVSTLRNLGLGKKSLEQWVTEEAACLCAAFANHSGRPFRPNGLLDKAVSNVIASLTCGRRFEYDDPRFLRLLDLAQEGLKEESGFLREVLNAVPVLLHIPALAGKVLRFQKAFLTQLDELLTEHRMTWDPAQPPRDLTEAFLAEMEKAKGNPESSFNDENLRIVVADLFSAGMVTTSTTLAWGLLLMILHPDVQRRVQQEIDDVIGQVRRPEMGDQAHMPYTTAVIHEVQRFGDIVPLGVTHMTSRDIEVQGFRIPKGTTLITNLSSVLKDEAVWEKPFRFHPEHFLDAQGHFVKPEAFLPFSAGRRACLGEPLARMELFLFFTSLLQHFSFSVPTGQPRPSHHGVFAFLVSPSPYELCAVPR
# Outline: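 Luminescent read-out of luciferin formed by 5 nM human CYP2D6 demethylating 30 uM Luciferin-ME EGE (Km level) over 60 min at room temperature after NADPH regeneration addition. Data normalized to full inhibition by 1.43 uM quinidine.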
# [13] = target: Cytochrome P450 2C19 (Homo sapiens) (UniProt P33261); assay: qHTS Assay for Inhibitors and Substrates of Cytochrome P450 2C19 (AID 899; active = well fitted curve in the direction sought with a large enough effect; an effect the other way counts as inactive or inconclusive; also: potency is read from the fitted curve at half-maximal effect; nearly all actives have a fitted effect of over 60% in size)
# Chain of Cytochrome P450 2C19 (Homo sapiens) (P33261 whole entry, looked up): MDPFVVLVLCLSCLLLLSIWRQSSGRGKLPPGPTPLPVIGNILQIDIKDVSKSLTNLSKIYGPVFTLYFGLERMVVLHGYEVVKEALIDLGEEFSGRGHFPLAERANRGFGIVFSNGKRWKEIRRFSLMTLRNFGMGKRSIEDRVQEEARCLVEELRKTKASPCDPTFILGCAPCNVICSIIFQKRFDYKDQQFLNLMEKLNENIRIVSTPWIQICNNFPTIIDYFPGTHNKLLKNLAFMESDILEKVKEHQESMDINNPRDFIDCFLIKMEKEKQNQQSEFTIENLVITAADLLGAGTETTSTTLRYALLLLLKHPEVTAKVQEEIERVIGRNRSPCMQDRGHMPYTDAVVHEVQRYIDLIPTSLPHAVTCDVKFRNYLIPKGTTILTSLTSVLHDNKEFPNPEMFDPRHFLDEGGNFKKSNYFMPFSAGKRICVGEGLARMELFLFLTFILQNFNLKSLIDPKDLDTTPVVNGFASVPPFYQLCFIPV
# Outline: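 5 nM human CYP2C19 with 10uM Luciferin-H EGE (at KM) in 50mM KPO4, compound preincubated 10 min at 37C, then NADPH regeneration for 60 min at 37C. Luciferin read by luminescence after detection reagent; normalized to 57uM ketoconazole as full inhibition.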
# [14] = Cytotoxicity counterscreen for inhibitors of SARS-CoV-2 cell entry (AID 1645845); also: nearly all actives have a fitted effect of over 50% in size
# Outline: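 Counterscreen run in the same HEK293-ACE2 line as the pseudotyped-particle entry assay, without particles. Viability after 48 h at 37 C was read as ATP luminescence, scaled between cell-containing and cell-free wells.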
# [15] = Confirmatory qHTS for VERO E6 Cytotoxicity Assay: Counterscreen for SARS-CoV-2 CPE Assay (AID 1508605)
# [16] = Primary qHTS to identify inhibitors of SARS-CoV-2 cell entry (AID 1645846); settings: activity change, negative = inhibition: at 57.1 µM (top of the series) unless noted; also: nearly all actives have a fitted effect of over 45% in size
# Outline: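 Using luciferase-reporting pseudoviruses carrying Wuhan-Hu-1 spike, the screen tracks entry into stably ACE2-expressing cells over 48 hr. Activity is expressed relative to spike particles versus particles lacking any fusion protein.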
# [17] = target: Cytochrome P450 3A4 (Homo sapiens) (UniProt P08684); assay: qHTS Assay for Inhibitors and Substrates of Cytochrome P450 3A4 (AID 884; active = well fitted curve in the direction sought with a large enough effect; an effect the other way counts as inactive or inconclusive; also: potency is read from the fitted curve at half-maximal effect; nearly all actives have a fitted effect of over 50% in size)
# Chain of Cytochrome P450 3A4 (Homo sapiens) (P08684 whole entry, looked up): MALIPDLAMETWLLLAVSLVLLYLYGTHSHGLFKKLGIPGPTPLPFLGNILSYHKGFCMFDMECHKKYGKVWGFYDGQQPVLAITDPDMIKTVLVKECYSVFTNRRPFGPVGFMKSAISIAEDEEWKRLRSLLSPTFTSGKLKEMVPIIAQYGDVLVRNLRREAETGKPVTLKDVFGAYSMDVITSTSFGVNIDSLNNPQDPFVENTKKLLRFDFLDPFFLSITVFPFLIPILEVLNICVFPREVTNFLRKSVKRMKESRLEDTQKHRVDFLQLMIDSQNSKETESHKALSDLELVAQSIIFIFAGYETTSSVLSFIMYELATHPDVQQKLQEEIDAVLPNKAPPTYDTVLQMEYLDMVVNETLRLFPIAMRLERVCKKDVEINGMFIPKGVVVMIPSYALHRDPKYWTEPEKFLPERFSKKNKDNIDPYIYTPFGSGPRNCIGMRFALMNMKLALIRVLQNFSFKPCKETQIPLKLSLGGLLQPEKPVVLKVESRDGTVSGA
# Outline: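 Luminescent readout of luciferin produced by CYP3A4 (20 nM) dealkylation of Luciferin-PPXE, 25 uM (its KM). NADPH-driven reaction ran 60 min at RT after 10 min compound preincubation; data scaled to 57 uM ketoconazole as 100% inhibition.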
# [18] = target: Cytochrome P450 3A4 (Homo sapiens) (UniProt P08684); assay: qHTS Assay for Activators of Cytochrome P450 3A4 (AID 885; active = well fitted curve in the direction sought with a large enough effect; an effect the other way counts as inactive or inconclusive; also: nearly all actives have a fitted effect of over 65% in size)
# Outline: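 Luminescent readout of luciferin formed from 25 uM Luciferin-PPXE (KM level) by 20 nM CYP3A4 in 200 mM KPO4, with 60 min NADPH-driven reaction at room temperature after 10 min compound exposure. Ketoconazole (57 uM) defined 100% inhibition.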
# [19] = Validation screen for inhibitors of Lassa infection (AID 463096)
# [20] = Inducers of the Endoplasmic Reticulum Stress Response (ERSR) in human glioma: Validation (AID 504836; active = well fitted curve in the direction sought with a large enough effect; an effect the other way counts as inactive or inconclusive)
# Outline: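 Stably transfected U87-MG glioma cells carrying a GRP78-based luciferase sensor; 16 h compound incubation. Luminescence end-point read 10 min after Bright-Glo addition at room temperature.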
# [21] = Confirmatory qHTS for activators (rescue) of SARS-CoV-2 Cytopathic Effect (CPE) (AID 1508606); also: potency is read from the fitted curve at half-maximal effect; nearly all actives have a fitted effect of over 70% in size
smiles,measurement,setting,value
CON=C(C(=O)N[C@@H]1C(=O)N2C(C(=O)O)=C(Cn3ccc(=N)n3CCO)CS[C@H]12)c1csc(N)n1,"parasite growth, % of DMSO control",[1],60.9%
same,"parasite growth remaining, % of DMSO control (lower = more inhibition)",[2],93.5%
same,"parasite growth, % of control (lower = inhibition)",[3],92%
same,"growth, % of control",[4],99.1%
same,Potency,[5],inactive
same,Potency,[6],inactive
same,Potency,[7],inactive
same,Potency,[8],inactive
CC=C1C2C=C(C)CC1(N)c1ccc(=O)[nH]c1C2 (stereo unspecified),"parasite growth, % of control (lower = inhibition)",[3],79.2%
same,"growth, % of control",[4],103%
same,Potency,[5],inactive
same,Potency,[6],inactive
same,Potency,[7],inactive
same,Potency,[8],inactive
N[C@H](C(=O)O)c1cc(O)cc(O)c1,outcome,[9],inactive
same,outcome,[10],inactive
same,Potency,[5],inactive
same,Potency,[6],inactive
same,Potency,[7],inactive
same,Potency,[8],inactive
COc1c2ccoc2cc2oc(=O)ccc12,Potency,[11],5.01 µM (active)
same,Potency,[12],2 µM (active)
same,Potency,[13],3.16 µM (active)
same,Potency,[5],inactive
same,Potency,[6],inactive
same,Potency,[7],inactive
same,Potency,[8],inactive
CN(C)S(=O)(=O)c1ccc2c(c1)C(=Cc1cc3c([nH]1)CCCC3)C(=O)N2,Potency,[5],inactive
same,Potency,[6],10.9 µM (active)
same,Potency,[7],2.73 µM (active)
same,Potency,[14],inactive
Cc1c(CCOc2ccc(C(=O)O)cc2)c2cc(Cl)ccc2n1C(c1ccccc1)c1ccccc1,Potency,[5],inactive
same,Potency,[6],inactive
same,Potency,[7],inactive
same,Potency,[15],12.6 µM (active)
same,Potency,[14],inactive
same,"activity change, negative = inhibition",[16],-34.5%
O=c1c2ccccc2oc2ccccc12,Potency,[17],12.6 µM (active)
same,Potency,[18],inactive
same,Potency,[5],inactive
same,Potency,[6],inactive
same,Potency,[7],inactive
same,Potency,[8],inactive
Nc1nc(OCc2ccccc2)c2[nH]cnc2n1,Potency,[18],inactive
same,Potency,[13],6.31 µM (active)
same,outcome,[9],inactive
same,outcome,[10],inactive
same,Potency,[19],inactive
same,outcome,[20],inactive
same,"parasite growth, % of DMSO control",[1],83.5%
same,"parasite growth remaining, % of DMSO control (lower = more inhibition)",[2],103%
same,"growth, % of control",[4],44%
same,Potency,[5],inactive
same,Potency,[6],inactive
same,Potency,[7],17.2 µM (active)
same,Potency,[14],inactive
same,Potency,[16],inactive
Cc1cc(Cl)ccc1OCCCC(=O)NO,Potency,[5],inactive
same,Potency,[6],24.3 µM (active)
same,Potency,[8],inactive
same,Potency,[14],inactive
C=CCNc1c(O)cc2c(O)c1C[C@@H](C)C[C@H](OC)[C@@H](O)[C@@H](C)C=C(C)[C@H](OC(N)=O)[C@@H](OC)C=CC=C(C)C(=O)N2,Potency,[5],10.9 µM (active)
same,Potency,[6],4.85 µM (active)
same,Potency,[8],4.85 µM (active)
CC(C)(N)c1ccc(-c2nc3ccccc3nc2-c2ccccc2)cc1,Potency,[5],inactive
same,Potency,[6],19.3 µM (active)
same,Potency,[8],inactive
same,Potency,[21],10 µM (active)
same,Potency,[14],inactive
same,"activity change, negative = inhibition",[16],-19.6%
CCN(CC)CCCCCCCCOC(=O)c1cc(OC)c(OC)c(OC)c1,outcome,[9],inactive
same,outcome,[10],inactive
same,outcome,[20],inactive
same,Potency,[5],inactive
same,Potency,[6],inactive
same,Potency,[7],inactive
